# PubChem BioAssay (NCATS)
# Records with an inconclusive call do not appear. Where a call stands in place of a potency, no number is given. The source made the active and inactive calls. Unless noted, the call rests on the fitted dose curve; in most records, active means well fitted curve in the direction sought with a large enough effect; inconclusive means small, poorly fitted or top-dose-only effect, or another doubt; inactive means no such curve, though single readings can be large; an effect the other way counts as inactive or inconclusive.
# How the values were obtained:
# [1] = Primary qHTS for small molecule stabilizers of the endoplasmic reticulum resident proteome: Secreted ER Calcium Modulated Protein (SERCaMP) assay (AID 1508630); settings: SH-SY5Y GLuc-SERCaMP (Gaussia luciferase released on ER calcium loss) secretion, thapsigargin, luminescence; series mostly up to 38.4 µM; further: potency means the concentration at half of the fitted maximal effect
# Procedure, shortened: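 GLuc-SERCaMP-expressing SH-SY5Y cells, pretreated 16 h with compound, are challenged with thapsigargin to empty ER calcium stores; after 4 h, coelenterazine is added directly to the medium and luminescence is imaged.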
# [2] = A High-Content qHTS Against Drug Library for the Identification of Small Molecules that Inhibit DYT1 Early Onset Primary Dystonia-Associated Cell Pathology (AID 1645839; calls by dose curve); settings: HEK293 Flp-In EGFP-delE TorsinA, punctate imaging, 48 h; series mostly up to 46.1 µM
# Procedure, shortened: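 In this high-content image screen, delE TorsinA mislocalization in inducible Flp-In 293 cells is scored as %pathology, with cell count serving as the counterscreen. Compound exposure lasts 48 h under tetracycline induction in reduced-serum medium.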
# [3] = molecular target: Cytochrome P450 2D6 (Homo sapiens) (UniProt P10635); assay: Cytochrome P450 family 2 subfamily D member 6 (CYP2D6) small molecule antagonists: luciferase biochemical (cell-free) qHTS assay (AID 1645840; active means well fitted curve in the direction sought with a large enough effect in the repeat runs; an effect the other way counts as inactive or inconclusive; further: nearly all actives have a fitted effect of over 55% in size; further: potency means the concentration at half of the fitted maximal effect); settings: P450-Glo CYP2D6 enzyme, luciferin luminescence, 1 h; series mostly up to 57.4 µM
# Cytochrome P450 2D6 (Homo sapiens), sequence (P10635 whole entry, looked up): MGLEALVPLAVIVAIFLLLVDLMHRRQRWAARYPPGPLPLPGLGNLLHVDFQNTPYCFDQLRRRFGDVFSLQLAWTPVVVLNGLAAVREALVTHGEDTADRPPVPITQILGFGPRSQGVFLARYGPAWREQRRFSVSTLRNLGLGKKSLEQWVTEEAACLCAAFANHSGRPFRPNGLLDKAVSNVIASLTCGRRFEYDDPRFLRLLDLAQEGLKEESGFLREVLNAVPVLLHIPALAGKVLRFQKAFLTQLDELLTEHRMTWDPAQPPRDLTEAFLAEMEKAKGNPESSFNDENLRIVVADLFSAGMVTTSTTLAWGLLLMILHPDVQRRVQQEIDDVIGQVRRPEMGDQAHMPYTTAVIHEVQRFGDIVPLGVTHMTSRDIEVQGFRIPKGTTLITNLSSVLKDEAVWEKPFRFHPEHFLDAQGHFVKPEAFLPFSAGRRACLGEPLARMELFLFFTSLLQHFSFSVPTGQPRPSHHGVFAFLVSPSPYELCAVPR
# Procedure, shortened: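 P450-Glo luminescent screen: recombinant CYP2D6 enzyme–proluciferin substrate mix preincubated with compound 10 min at room temperature, then NADPH regeneration added for 1 h at room temperature. Detection reagent added for 20 min; luciferin light read as relative luminescence units.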
# [4] = Primary qHTS for inhibitors of nuclear receptor binding SET domain protein 2 (NSD2) in an isogenic RCH-ACV NSD2 p.E1099K mutant (9B) (AID 1645876); settings: RCH-ACV (leukaemia line) NSD2 E1099K (9B) viability, CellTiter-Glo, 72 h; series mostly up to 44.9 µM; further: nearly all actives have a fitted effect of over 70% in size; further: potency means the concentration at half of the fitted maximal effect
# [5] = molecular target: Cytochrome P450 2C9 (Homo sapiens) (UniProt P11712); assay: Cytochrome P450 family 2 subfamily C member 9 (CYP2C9) small molecule antagonists: luciferase biochemical (cell-free) qHTS assay (AID 1645842; active means well fitted curve in the direction sought with a large enough effect in the repeat runs; an effect the other way counts as inactive or inconclusive; further: nearly all actives have a fitted effect of over 55% in size; further: potency means the concentration at half of the fitted maximal effect); settings: P450-Glo CYP2C9 enzyme assay, luciferin luminescence; series mostly up to 57.4 µM
# Cytochrome P450 2C9 (Homo sapiens), sequence (P11712 whole entry, looked up): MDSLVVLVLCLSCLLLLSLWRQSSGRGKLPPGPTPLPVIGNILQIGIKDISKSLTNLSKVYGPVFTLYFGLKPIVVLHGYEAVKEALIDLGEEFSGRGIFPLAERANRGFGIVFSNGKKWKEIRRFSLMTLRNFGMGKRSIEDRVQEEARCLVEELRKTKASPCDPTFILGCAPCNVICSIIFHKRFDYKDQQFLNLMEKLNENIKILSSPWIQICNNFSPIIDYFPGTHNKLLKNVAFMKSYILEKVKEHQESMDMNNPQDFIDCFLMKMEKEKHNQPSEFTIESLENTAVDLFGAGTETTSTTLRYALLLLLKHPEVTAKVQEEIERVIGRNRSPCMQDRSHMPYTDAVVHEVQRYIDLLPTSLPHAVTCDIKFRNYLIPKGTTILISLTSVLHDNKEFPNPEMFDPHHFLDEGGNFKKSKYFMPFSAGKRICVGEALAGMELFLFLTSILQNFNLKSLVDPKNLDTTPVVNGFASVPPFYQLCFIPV
# Procedure, shortened: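 Luminescence, after 20 min with luciferin detection reagent, reflected CYP2C9 turnover during a 1 h NADPH-driven reaction at 37C. Enzyme-substrate mix contained 0.4% bovine serum albumin and was preincubated with compound 10 min at room temperature.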
# [6] = molecular target: Cytochrome P450 3A4 (Homo sapiens) (UniProt P08684); assay: Cytochrome P450 family 3 subfamily A member 4 (CYP3A4) small molecule antagonists: luciferase qHTS assay (AID 1645841; active means well fitted curve in the direction sought with a large enough effect in the repeat runs; an effect the other way counts as inactive or inconclusive; further: nearly all actives have a fitted effect of over 45% in size); settings: P450-Glo CYP3A4 enzyme assay, luciferin luminescence; series mostly up to 57.4 µM
# Cytochrome P450 3A4 (Homo sapiens), sequence (P08684 whole entry, looked up): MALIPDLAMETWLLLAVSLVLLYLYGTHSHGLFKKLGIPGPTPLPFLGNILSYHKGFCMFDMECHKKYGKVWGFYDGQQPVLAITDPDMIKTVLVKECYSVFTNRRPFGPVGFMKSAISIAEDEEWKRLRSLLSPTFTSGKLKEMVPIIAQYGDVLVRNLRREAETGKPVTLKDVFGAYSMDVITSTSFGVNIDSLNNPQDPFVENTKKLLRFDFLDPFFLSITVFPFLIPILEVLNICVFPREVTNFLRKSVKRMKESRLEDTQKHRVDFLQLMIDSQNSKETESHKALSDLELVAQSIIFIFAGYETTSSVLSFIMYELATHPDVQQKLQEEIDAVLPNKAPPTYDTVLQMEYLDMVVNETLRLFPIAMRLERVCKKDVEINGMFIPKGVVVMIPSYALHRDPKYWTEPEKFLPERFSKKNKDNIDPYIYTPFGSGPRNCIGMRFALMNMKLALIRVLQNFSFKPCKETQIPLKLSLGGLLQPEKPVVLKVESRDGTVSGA
# Procedure, shortened: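 Luminescent CYP3A4 activity readout: compounds plus enzyme-substrate mix 10 min at room temperature, reaction started with NADPH regenerating system for 1 h, stopped with detection reagent, read after 20 min. Ketoconazole served as control.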
SMILES,Potency [1],Potency [2],Potency [3],Potency [4],Potency [5],Potency [6]
CC(=O)OCC(=O)[C@H]1CC[C@H]2[C@@H]3CCC4=CC(=O)CC[C@]4(C)[C@H]3CC[C@]12C,inactive,inactive,inactive,inactive,,
Cc1cc(-c2ccccc2)nnc1NCCN1CCOCC1,inactive,inactive,4.9 µM (active),inactive,,
CC(=O)NCCCCCC(=O)O,inactive,inactive,inactive,inactive,inactive,
CCCCCCCCCCCCCCCCO,inactive,inactive,inactive,inactive,inactive,
CC(=O)Nc1ccc(OCC(O)CNC(C)C)cc1 (configuration not stated),inactive,inactive,inactive,inactive,inactive,
CC(C)NCC(O)c1ccc2ccccc2c1 (configuration not stated),inactive,inactive,3.47 µM (active),inactive,inactive,
CC1=C(C(=O)O)N2C(=O)[C@@H](NC(=O)[C@H](N)c3ccccc3)[C@H]2SC1,inactive,inactive,,inactive,,
NS(=O)(=O)c1cc2c(cc1Cl)NC(CC1CCCC1)NS2(=O)=O (configuration not stated),inactive,inactive,,inactive,inactive,
NC(=S)N/N=C/c1cccnc1,inactive,inactive,,inactive,inactive,
CC(=O)Nc1ccc(S(=O)(=O)Nc2ccc([N+](=O)[O-])cc2)cc1,inactive,inactive,,inactive,13.8 µM (active),
CC[N+](C)(CC)CCOC(=O)C(O)(c1ccccc1)C1CCCCC1 (configuration not stated),inactive,inactive,,inactive,inactive,
C=C[C@@]1(C)CC(=O)[C@]2(O)[C@@]3(C)[C@@H](O)CCC(C)(C)[C@@H]3[C@H](O)[C@H](OC(C)=O)[C@@]2(C)O1,inactive,inactive,,841 nM (active),,
COc1cc(C(=O)N2CCCCCCC2)cc(OC)c1OC,inactive,inactive,,inactive,inactive,
CC(C)(C)NCC(O)COc1cccc2c1C[C@H](O)[C@H](O)C2 (some centres not stated),inactive,inactive,,inactive,,inactive
O=C(CCCN1CC=C(n2c(=O)[nH]c3ccccc32)CC1)c1ccc(F)cc1,25.1 µM (active),inactive,,inactive,inactive,
O=C1OC(CN2CCOCC2)CN1/N=C/c1ccc([N+](=O)[O-])o1 (configuration not stated),inactive,inactive,,,inactive,
Cc1ccccc1OCC(O)CO (configuration not stated),inactive,inactive,,inactive,,
CC(C)(C)NC[C@H](O)COc1cccc2c1CCCC2=O,inactive,inactive,,inactive,inactive,
